Assay [1] relates to Plasmodium falciparum Sir2 (PF13_0152, Sir2A). In words: Plasmodium falciparum Sir2A binding compounds – biochemical, small-molecule microarray, 635 nm fluorescence, primary screen (AID 1098).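 Also: score merges spot fluorescence intensity with its signal-to-noise ratio.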 The note with it: fluorescence 635 nm, higher = more signal.
The nature of assay [2]: probe aDKK1 binding to arrayed compounds – biochemical, biotinylated probe, 635/667 nm fluorescence, primary screen (AID 1099).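 Also: score merges 667nm spot fluorescence with signal to noise across triplicate slides.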 The note with it: small-molecule microarray, higher = more signal.
Assay [3] is described as follows: probe aCHRDL2 binding to arrayed compounds – biochemical, biotinylated probe, 635/667 nm fluorescence, primary screen (AID 1100). The note with it: small-molecule microarray, higher = more signal.
Assay [4] in a line: change in splice reporter luminescence, either direction, cell-based, HEK293, spliceosome inhibition project, primary screen (AID 1101).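 Also: HEK293 cells carrying a splicing-competent luciferase reporter gene; test concentration not given here.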 The note with it: HEK293 splicing luciferase reporter, 24 h, higher = more signal, called active from +8 up or from −8 down.
The target in assay [5] is Fibroblast growth factor 10 (Homo sapiens) (UniProt O15520). Kind of assay: compounds binding fibroblast growth factor 10 – biochemical, small-molecule microarray, 635 nm fluorescence, primary screen (AID 1102). The note with it: FGF10 binding, fluorescence 635 nm, higher = more signal.
Chain of Fibroblast growth factor 10 (Homo sapiens) (O15520 whole entry, looked up): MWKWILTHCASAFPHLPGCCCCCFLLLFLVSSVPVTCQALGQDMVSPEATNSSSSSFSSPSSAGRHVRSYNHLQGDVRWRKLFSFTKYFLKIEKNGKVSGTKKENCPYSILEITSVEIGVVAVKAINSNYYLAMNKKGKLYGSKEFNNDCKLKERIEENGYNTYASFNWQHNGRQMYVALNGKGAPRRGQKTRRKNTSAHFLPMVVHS
In assay [6] the test system is glycogen synthase kinase-3 (GSK3A per assay name; protocol says GSK3B). Kind of assay: compounds binding glycogen synthase kinase-3 – biochemical, small-molecule microarray, 635 nm fluorescence, GSK3A, primary screen (AID 1103). Also: the record names both GSK3A and GSK3B. The note with it: fluorescence 635 nm, higher = more signal.
Assay [7] has as its target Epidermal growth factor receptor (Homo sapiens) (UniProt P00533). In words: compounds binding epidermal growth factor receptor – biochemical, small-molecule microarray, 635 nm fluorescence, primary screen (AID 1104).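 Also: score merges 667 nm emission intensity with spot signal to noise over triplicate slides.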 The following applies: EGFR binding, higher = more signal.
Assay [8] has as its target Follistatin-related protein 3 (Homo sapiens) (UniProt O95633). In words: compounds binding follistatin-related protein 3 – biochemical, small-molecule microarray, 635 nm fluorescence, primary screen (AID 1105).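 Also: score merges emission near 667 nm and signal to noise per printed spot across three slides.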 The note with it: FSTL3 binding, higher = more signal.
Assay [9] concerns the target Dickkopf-related protein 1 (Homo sapiens) (UniProt O94907). In words: small molecules binding DKK1 protein – biochemical, small-molecule microarray, 635 nm fluorescence scan, primary screen (AID 1106).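 Also: score merges emission near 667 nm with signal to noise over three replicate slides.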 The note with it: higher = more signal.
In assay [10] the test system is Inhibin beta A chain (activin A). Kind of assay: small molecules binding activin A – biochemical, small-molecule microarray, 635 nm fluorescence scan, primary screen (AID 1107).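 Also: mouse activin A protein probed at 4.33 µg/mL on printed slides; score merges bound-protein fluorescence near 667 nm with spot signal-to-noise.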 The following applies: INHBA, higher = more signal.
Assay [11] relates to Human papillomavirus type 1a protein E7 (residues 44-93). Kind of assay: small molecules binding HPV E7 44-93 – biochemical, small-molecule microarray, residues 44-93, 635 nm fluorescence, primary screen (AID 1108).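 Also: E7 fragment applied at 1 µg/mL in TBST for 1 h at 4 C; score combines spot fluorescence with its signal to noise ratio.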 The note with it: fluorescence 635 nm, higher = more signal.
Assay [12] is described as follows: hepatitis C replication reporter changes, two-sided – Huh7 cells, luciferase reporter, HCV replication inhibitor project, primary screen (AID 1109).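 Also: huh7 hepatoma cells harbouring a luciferase neomycin HCV replicon reporter; luciferase luminescence as measure of HCV replicon replication; test concentration not given here.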 The note with it: Huh7 HCV replicon luciferase reporter, 48 h; higher = more signal.
Assay [13] has as its target Left-right determination factor 2 (Homo sapiens) (UniProt O00292). In words: small molecules binding LEFTY2 protein – biochemical, small-molecule microarray, 635 nm fluorescence scan, primary screen (AID 1110). The following applies: higher = more signal.
In assay [14] the target is Calmodulin-1 (Homo sapiens) (UniProt P0DP23). In words: small molecules binding calmodulin-1 with EGTA – biochemical, small-molecule microarray, Cy5-labelled CALM1, profiling panel (AID 1111).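 Also: labelled calmodulin applied in Tris saline Tween buffer holding calcium plus EGTA and DTT.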 The following applies: Cy5-CALM1 binding fluorescence, higher = more signal.
For assay [15] the target is unchanged. In words: small molecules binding Ca-loaded calmodulin-1 – biochemical, small-molecule microarray, Cy5-labelled CALM1, plus calcium, artefact control for SMM control-protein annotation, profiling panel (AID 1112).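 Also: score merges spot fluorescence with signal to noise from triplicate slides.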 The note with it: Cy5-CALM1 binding fluorescence, higher = more signal.
A short description of assay [16]: probe aWnt5a binding to arrayed compounds – biochemical, biotinylated probe, 635/667 nm fluorescence, primary screen (AID 1113).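 Also: score merges 667 nm fluorescence intensity with signal-to-noise per printed feature.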 The note with it: small-molecule microarray, higher = more signal.
Assay [17] can be described thus: probe aShh binding to arrayed compounds – biochemical, biotinylated probe, 635/667 nm fluorescence, primary screen (AID 1114).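 Also: probe is biotin-labelled aShh protein from a stem cell growth factor screen; measures binding of labelled protein to compounds printed on the slide; score merges feature fluorescence at 667 nm with signal-to-noise.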 The note with it: small-molecule microarray, higher = more signal.
Assay [18] is described as follows: probe aNog binding to arrayed compounds – biochemical, biotinylated probe, 635/667 nm fluorescence, primary screen (AID 1115).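 Also: probe is biotinylated aNog protein used at 0.15 µg/mL for 1 h at 4 C; z-score combines 667 nm fluorescence of each spot with its signal to noise.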 The following applies: small-molecule microarray, higher = more signal.
In assay [19] the target is Torsin-1A-interacting protein 1 (Homo sapiens) (UniProt Q5JTV8). In words: compound microarray binding of lysate hLAP1 – cell lysate, small-molecule microarray, COS7 lysate, 635/667 nm fluorescence, primary screen (AID 1116). The note with it: 635 nm fluorescence, higher = more signal.
Chain of Torsin-1A-interacting protein 1 (Homo sapiens) (Q5JTV8 whole entry, looked up): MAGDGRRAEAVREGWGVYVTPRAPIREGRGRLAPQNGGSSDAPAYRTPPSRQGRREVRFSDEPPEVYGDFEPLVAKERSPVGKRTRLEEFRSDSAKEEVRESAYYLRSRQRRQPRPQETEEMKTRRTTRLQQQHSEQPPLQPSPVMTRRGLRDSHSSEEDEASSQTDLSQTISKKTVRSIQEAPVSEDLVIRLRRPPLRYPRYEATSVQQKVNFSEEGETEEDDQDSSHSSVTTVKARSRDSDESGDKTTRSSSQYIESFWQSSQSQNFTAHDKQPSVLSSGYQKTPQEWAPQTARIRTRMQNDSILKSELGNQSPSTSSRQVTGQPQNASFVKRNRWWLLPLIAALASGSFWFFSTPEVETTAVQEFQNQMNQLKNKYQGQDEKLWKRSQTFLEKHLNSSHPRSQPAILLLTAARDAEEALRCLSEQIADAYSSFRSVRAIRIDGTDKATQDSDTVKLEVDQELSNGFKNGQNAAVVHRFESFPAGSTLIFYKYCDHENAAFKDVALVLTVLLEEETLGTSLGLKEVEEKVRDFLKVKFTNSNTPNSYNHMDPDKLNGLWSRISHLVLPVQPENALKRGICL
Assay [20] addresses Alpha-bungarotoxin (Bungarus multicinctus) (UniProt P60615). In words: compounds binding labelled alpha-BTX control protein – biochemical, small-molecule microarray, Alexa647 label, 635/667 nm fluorescence, artefact control for SMM control protein annotation, profiling panel (AID 1117). The following applies: alpha-BTX-A647 binding fluorescence, higher = more signal.

Molecules are shown by their SMILES. The source made the active and inactive calls.

Chain of Alpha-bungarotoxin (Bungarus multicinctus) (P60615 whole entry, looked up): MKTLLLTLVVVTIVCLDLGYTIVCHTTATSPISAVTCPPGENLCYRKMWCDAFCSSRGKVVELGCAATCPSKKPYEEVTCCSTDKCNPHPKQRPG
Chain of Follistatin-related protein 3 (Homo sapiens) (O95633 whole entry, looked up): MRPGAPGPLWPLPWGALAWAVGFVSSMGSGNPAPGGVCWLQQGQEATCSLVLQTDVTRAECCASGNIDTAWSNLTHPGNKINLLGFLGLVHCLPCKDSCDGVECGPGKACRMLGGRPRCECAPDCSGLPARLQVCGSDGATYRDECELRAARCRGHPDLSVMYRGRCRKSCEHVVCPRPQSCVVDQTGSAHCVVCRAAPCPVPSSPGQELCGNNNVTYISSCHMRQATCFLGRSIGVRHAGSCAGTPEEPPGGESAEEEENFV
Chain of Left-right determination factor 2 (Homo sapiens) (O00292 whole entry, looked up): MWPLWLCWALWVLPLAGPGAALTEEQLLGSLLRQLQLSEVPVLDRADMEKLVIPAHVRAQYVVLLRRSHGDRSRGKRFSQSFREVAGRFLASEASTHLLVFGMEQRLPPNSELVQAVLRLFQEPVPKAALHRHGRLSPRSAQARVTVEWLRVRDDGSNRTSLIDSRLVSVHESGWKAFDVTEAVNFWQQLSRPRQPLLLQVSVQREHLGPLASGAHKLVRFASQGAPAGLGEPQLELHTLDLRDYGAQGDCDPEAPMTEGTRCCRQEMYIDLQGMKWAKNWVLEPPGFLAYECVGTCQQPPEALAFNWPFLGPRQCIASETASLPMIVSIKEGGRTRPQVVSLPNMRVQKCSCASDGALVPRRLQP
Chain of Dickkopf-related protein 1 (Homo sapiens) (O94907 whole entry, looked up): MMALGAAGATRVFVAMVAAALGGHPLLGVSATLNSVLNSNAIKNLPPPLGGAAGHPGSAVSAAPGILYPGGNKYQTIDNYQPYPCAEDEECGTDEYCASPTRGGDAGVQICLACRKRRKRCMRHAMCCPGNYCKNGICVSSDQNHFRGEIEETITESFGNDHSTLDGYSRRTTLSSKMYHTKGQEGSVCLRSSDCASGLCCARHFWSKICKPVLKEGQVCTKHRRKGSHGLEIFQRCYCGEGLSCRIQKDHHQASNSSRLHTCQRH
Chain of Epidermal growth factor receptor (Homo sapiens) (P00533 whole entry, looked up): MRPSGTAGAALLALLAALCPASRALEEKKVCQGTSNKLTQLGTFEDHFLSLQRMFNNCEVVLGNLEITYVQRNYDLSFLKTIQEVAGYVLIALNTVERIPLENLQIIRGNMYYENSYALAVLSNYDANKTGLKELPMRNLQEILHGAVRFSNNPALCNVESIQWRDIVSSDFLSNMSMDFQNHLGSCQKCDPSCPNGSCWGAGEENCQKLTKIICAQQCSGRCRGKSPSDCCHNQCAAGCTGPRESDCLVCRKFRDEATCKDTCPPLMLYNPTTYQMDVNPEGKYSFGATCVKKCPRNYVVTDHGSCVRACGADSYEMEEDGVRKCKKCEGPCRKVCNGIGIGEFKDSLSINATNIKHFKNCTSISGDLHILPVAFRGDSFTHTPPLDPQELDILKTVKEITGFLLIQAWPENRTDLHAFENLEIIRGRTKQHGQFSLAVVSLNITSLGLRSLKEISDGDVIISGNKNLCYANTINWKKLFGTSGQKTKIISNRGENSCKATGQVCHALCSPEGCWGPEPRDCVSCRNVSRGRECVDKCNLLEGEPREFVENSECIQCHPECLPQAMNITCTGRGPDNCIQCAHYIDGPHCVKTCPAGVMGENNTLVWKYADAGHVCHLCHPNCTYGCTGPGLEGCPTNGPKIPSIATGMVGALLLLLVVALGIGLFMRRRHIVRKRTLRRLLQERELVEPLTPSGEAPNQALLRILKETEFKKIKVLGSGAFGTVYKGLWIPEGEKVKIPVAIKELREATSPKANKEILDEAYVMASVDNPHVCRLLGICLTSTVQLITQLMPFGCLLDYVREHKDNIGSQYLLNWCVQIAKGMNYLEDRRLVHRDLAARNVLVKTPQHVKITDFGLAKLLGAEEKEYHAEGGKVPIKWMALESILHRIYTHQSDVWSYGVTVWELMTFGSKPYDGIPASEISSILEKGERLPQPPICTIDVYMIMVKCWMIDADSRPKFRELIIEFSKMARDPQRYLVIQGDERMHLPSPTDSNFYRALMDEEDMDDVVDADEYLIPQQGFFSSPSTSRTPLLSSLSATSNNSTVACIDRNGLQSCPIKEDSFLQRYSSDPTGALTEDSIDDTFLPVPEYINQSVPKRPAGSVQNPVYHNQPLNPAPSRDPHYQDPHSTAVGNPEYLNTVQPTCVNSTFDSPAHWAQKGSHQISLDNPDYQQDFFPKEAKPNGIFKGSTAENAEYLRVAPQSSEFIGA

In the case of `O=C(NCc1ccccc1)[C@@]1(CCS(=O)(=O)c2ccccc2)COC(c2ccc(OCCCO)cc2)=N1`, the composite z-score in assay [1] is 1.41; in assay [2] it was 0.933; in assay [3] it was 1.47; in assay [5] it was 0.748; in assay [6], 1.08; in assay [7], -0.166. For the same compound, the composite z-score was 0.23 in assay [8]; -0.594 in assay [9]; 0.807 in [10]; 0.623 in [11]; -0.0893 in assay [13]; 2.16 in assay [14]. Also, the composite z-score in [15] came out at 1.11; in assay [16], 0.111; in [17], 0.504; in [18], 1.85; in [19], 1.95; in assay [20], 3.73. The z-score in [4] is -0.969 (inactive); in assay [12] it was -1.71.
As for `C[C@@H]1NC(=O)[C@H](Cc2ccccc2)NC(=O)[C@@]23C(=O)N[C@@H](Cc4ccccc4)C2[C@H](C)[C@@]2(C)O[C@H]2C3/C=C/C/C=C\CNC1=O` (stereo not given in full), the composite z-score in assay [1] was 1.04; in assay [2] it was -0.277; in [3], -0.533; in [5], -0.356; in assay [6], -1.48; in [7] it was -0.202. The composite z-score in assay [8] was -0.0037; in [9], 0.515; in assay [10], 0.944; in assay [11], -2.69; in [13], -0.122; in assay [14], -0.472. The composite z-score is -1.06 in [15]; -0.124 in assay [16]; -0.0474 in [17]; -0.238 in assay [18]; 0.0403 in assay [19]; -0.576 in assay [20]. Also, the z-score in [4] was -0.212 (inactive); in [12], -1.06.
Consider `COC(=O)C(CC#Cc1ccc2c(c1)[C@]1(C(=O)N2)[C@H](C(=O)N2CCCCCCC2)[C@H]2C(=O)O[C@H](c3ccccc3)[C@H](c3ccccc3)N2[C@@H]1c1ccc(O)cc1)C(=O)OC`, for which the composite z-score in assay [1] was 0.465; in assay [2], -0.2; in assay [3] it was 0.269; in assay [5], -1.05; in assay [6] it was -1.63; in [7], -0.887. The composite z-score in [8] was -0.635; in assay [9], -0.785; in assay [10], 0.16; in [11] it was -1.26; in assay [13], -0.537; in [14], -0.433. Further, the composite z-score in [15] was -0.236; in [16], -0.125; in assay [17] it was -0.0769; in [18], -0.411; in assay [19], -0.723; in assay [20], -0.715. Also, the z-score in [4] was -0.751 (inactive); in assay [12] it was -0.789.
Take `Cc1ccc(S[C@]2(C(=O)O)CC(=O)N(Cc3cc(C(F)(F)F)cc(C(F)(F)F)c3)[C@@H]2c2ccc(CO)cc2I)cc1`: the composite z-score is 1.3 in assay [1]; 0.483 in [2]; 1.16 in [3]; -0.458 in assay [5]; -1.13 in assay [6]; -1.65 in [7]. Besides, the composite z-score is -1.07 in [8]; -1.38 in [9]; 0.645 in assay [10]; -0.0997 in [11]; -2.05 in assay [13]; -0.279 in [14]. Further, the composite z-score in [15] was 0.74; in assay [16] it was -0.0824; in assay [17] it was 0.0767; in [18] it was 0.181; in assay [19], 0.598; in assay [20] it was -0.206. The z-score was -1.48 (inactive) in assay [4] and -1.39 in [12].
With `C[C@@H]1CC[C@H]2C(=O)N3CCC[C@H]3C(=O)N2[C@H]1c1ccc(Br)cc1`, the composite z-score is 0.654 in assay [1]; -0.178 in assay [2]; -0.439 in assay [3]; 0.125 in assay [5]; 0.267 in [6]; 0.0436 in assay [7]. In addition, the composite z-score in assay [8] was 0.0529; in assay [9], 0.526; in assay [10], 0.38; in [11], 0.175; in assay [13], 0.267; in [14], -0.243. For the same compound, the composite z-score in assay [15] was -0.558; in assay [16], -0.212; in assay [17], -0.0769; in [18], -0.307; in assay [19] it was 0.324; in assay [20], -0.179. For the same compound, the z-score was -0.931 (inactive) in assay [4] and 0.673 in assay [12].

These data come from PubChem BioAssay.
